High-throughput results deposited in PubChem by Broad Institute.
Rows were chosen to be rich in hits. Some 3.1% of all compounds tested hit in one or more screens of this group.
GSIS activator: primary screen for activators of insulin secretion dependent on glucose, INS-1E cells, GLuc reporter luminescence | INS-1E GLuc reporter insulin secretion, 2-3 h | activation, % at 16.6 µM | 370,000 tested, 0.61% active;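 active = lowest replicate activation of at least 40%, so every replicate reaches that level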;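 also: 0% = median of neutral control wells and 100% = median of IBMX positive control wells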
miR-122 sensor: inhibitors of miR-122 in Huh7 cells; Huh7 miR-122 Renilla luciferase sensor, 48 h; neutral wells = 0, positive control = 100; AID 602342; activation (reporter increase), % at 12.5 µM; 340,000 tested, 0.3% active;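 active = mean replicate activation score at least 90 and every replicate individually at or above 90; inconclusive = only one of the two criteria met; inactive = neither criterion met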;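 also: higher luciferase means less miR-122 activity so hits act as miR-122 inhibitors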
PAX8 inh HTS: PAX8 transcriptional activity inhibition. RMG-I TPO-luciferase reporter, SteadyGlo, 24 h. inhibition, % at 12.6 µM. 360,000 tested, 1.2% active;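 active = mean replicate inhibition at least 60% with every replicate also reaching 60%; inconclusive = only one of the two criteria is met; inactive = mean below 60% and not all replicates reaching 60%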;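 also: luciferase light reporting Pax8 driven TPO promoter activity; plate controls were median of neutral control wells for no effect and mitoxantrone controls for full effect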
C2C12 statin: suppressors of simvastatin-induced myotoxicity in C2C12 myotubes | AID 602340 | 330,000 tested, 0.78% active | rescue of ATP level, % at 7.49 µM | ATP luminescence, 48 h; scaled: DMSO 0, geranylgeraniol control 100;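 active = mean ATP rescue above about 67%, or every replicate alone reaching that limit, limit read from the data, passing the limit was not always enough; inconclusive = no clear call, values can overlap the other calls; inactive = mean under the limit and some replicate under it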;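 also: myotubes were challenged with 10 µM simvastatin during compound exposure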
EWS-Fli inh: inhibitors of EWS/Fli oncoprotein transcriptional activity; A673 NR0B1-luciferase reporter, viability-normalised; inhibition, % at 12.6 µM; 350,000 tested, 0.67% active; AID 651661;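 active = mean inhibition of at least 50% after viability correction, with every replicate also passing that limit; inconclusive = mean reaches 50% but only one of two replicates passes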;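 also: firefly luciferase signal divided by Alamar Blue viability fluorescence both relative to DMSO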
Env fusion inh: inhibitors of HIV Env-mediated cell fusion; HeLa-JRFL Env/CEM21 cell fusion, luciferase; inhibition, % at 12.3 µM; 360,000 tested, 1.1% active; AID 651610;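 active = mean replicate inhibition score of at least 50 and every replicate individually at or above 50; inconclusive = only one of the two criteria met; inactive = mean below 50 and not all replicates reaching 50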;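 also: 0% = plate neutral controls and 100% = maraviroc near 300 nM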
Active calls of the source: *; ? = inconclusive; / = no result shown; ! = not active in a repeat; [ ] = another dose, or the depositor's remark.

SMILES	GSIS activator	miR-122 sensor	PAX8 inh HTS	C2C12 statin	EWS-Fli inh	Env fusion inh
CNC[C@@H]1Oc2ccc(NC(=O)Nc3ccc4c(c3)OCO4)cc2C(=O)N([C@@H](C)CO)C[C@H]1C	12	-2[16.7 µM]	-36	-9	-4	-38[16.7 µM]
Cc1noc(C)c1S(=O)(=O)Nc1ccc2c(c1)CC(=O)N([C@H](C)CO)C[C@@H](C)[C@H](CN(C)C(=O)Nc1ccc(F)cc1)O2	-6	10[16.7 µM]	-8	34	2	4[16.7 µM]
O=C1CC(Sc2ncccn2)C(=O)N1c1ccccc1 (configuration not stated)	6	0	2	/	/	-70
Cc1cc(C)c(C#N)c(SCC(=O)N2CCN(Cc3ccccc3)CC2)n1	9	-1	/	140*	/	/
COc1ccc(NC(=O)N2C[C@@H]3N[C@H](C2)[C@@H]3c2ccc(-c3ccc(OC)cc3)cc2)cc1	34	/	93*	/	2	/
O=C1c2cccc3c([N+](=O)[O-])ccc(c23)C(=O)N1O	-22	/	52	-1	1	1
CCCNC(=O)COC(=O)c1ccc(OCC(=O)Nc2ccccc2OC)c(OC)c1	/	6	5	-1	/	-57
Fc1cccc(CN2C[C@@H]3N[C@H](C2)C3c2ccc(-c3ccccc3)cc2)c1 (some centres not stated)	-11	/	89*!	/	-7	/
COc1cc(NC(=O)N2CCNC2=O)cc(C(=O)Nc2cccc(C(F)(F)F)c2)c1	-22	/	63*	-58	59*	-282
Nc1c(Cl)ncnc1N/N=C/c1ccc2ccccc2n1	14	/	1	/	-8	-49
COc1ccc(S(=O)(=O)NC2CC3CCC2C3)cc1Cl (configuration not stated)	-32	108*	/	-3	11	/
CCOC(=O)C1=CC[C@@H](c2cccc(Br)c2)N(S(=O)(=O)c2ccc(F)cc2)[C@H]1c1cccc(Cl)c1	-9	/	14	/	-2	60*
CC1(Cc2ccc(Cl)c(Cl)c2)C(=O)Nc2ccc(S(=O)(=O)NC3CCCCC3)cc21 (configuration not stated)	-38	68	42	31	-9	57*
CO[C@H]1CN(C)C(=O)c2ccc(NS(C)(=O)=O)cc2OC[C@H](C)N(C(=O)CC2CC2)C[C@H]1C	4	-4[16.7 µM]	/	7	3	/
C[C@H](NC(=O)C[C@H]1CC[C@@H](NC(=O)Nc2ccc3c(c2)OCO3)[C@H](CO)O1)c1ccccc1	4	-8[16.7 µM]	-6	11	-5	-19[16.7 µM]
CCOc1ccccc1NC(=O)c1ccc(OCC)c([N+](=O)[O-])c1	-6	/	-7	/	0	-10
C[C@@H]1CCCCO[C@H](CN(C)C(=O)Nc2cccc3ccccc23)[C@@H](C)CN([C@@H](C)CO)C(=O)c2cc(NC(=O)CCCN(C)C)ccc2O1	-1	-5[16.7 µM]	-12	/	3	-18[16.7 µM]
COc1ccc(-n2cc(-c3ccc(OC(F)F)cc3)[n+]3c2CCCCC3)cc1	-15	/	86*	/	5	23
CC[C@H](C)[C@@H](C(=O)NCCCCCCCCCCC(=O)N1CCN(C(=O)OC(C)(C)C)CC1)n1cc(CCCCCNC(=O)OC(C)(C)C)nn1	11	/	63*	-14	23	18
CC(C)NC(=O)N1C[C@H]2[C@@H](c3ccccc31)[C@H](CO)N2C(=O)C1CCCC1	3	0[16.7 µM]	-18	-6	-1	/
Cc1nc2ccccc2c2oc(C(=O)NCc3ccc4c(c3)OCO4)cc12	-46	-2	24	4	15	88*
O=C(CSCC(=O)Nc1cccc2ccccc12)Nc1cccc2ccccc12	25	-2	24	14	15	71*
O=C(Nc1cccc(-n2cnnn2)c1)c1ccco1	0	-10	-16	111*	/	-8
C[C@H](CO)N1C[C@H](C)[C@H](CN(C)S(=O)(=O)c2ccc(F)cc2)Oc2c(NC(=O)NC3CCCCC3)cccc2C1=O	-11	1[16.7 µM]	62*	-46	15	/
COc1ccc(CN(C)C[C@H]2Oc3c(NS(=O)(=O)c4cccs4)cccc3C(=O)N([C@H](C)CO)C[C@H]2C)cc1	9	2[16.7 µM]	/	/	-8	3[16.7 µM]
SMILES	GSIS activator	miR-122 sensor	PAX8 inh HTS	C2C12 statin	EWS-Fli inh	Env fusion inh
Cc1ccc(S(=O)(=O)Nc2ccc3c(c2)CCC3)cc1	-11	167*	20	/	/	37
CS(=O)(=O)c1ccc(C(=O)OCC(=O)N2CCN(CCC3CCCCC3)CC2)cc1[N+](=O)[O-]	1	-14	105*	-19	54*	29
Cc1cc(N/N=C/c2ccc(O)c(C)c2O)nc(-c2ccccc2O)n1	3	101*	97*	/	/	-36
CCOC(=O)C1=C(COC(=O)c2ccc(C)s2)NC(=O)NC1C (configuration not stated)	0	-3	-12	9	-3	/
OC[C@@H]1[C@H](c2ccc(C#Cc3ccccc3)cc2)[C@H]2CN(CC3CCOCC3)CCCCN12	8	-4[16.7 µM]	-31	/	-18	/
CC(C)NC(=O)Nc1ccc2c(c1)CC(=O)N([C@@H](C)CO)C[C@H](C)[C@H](CN(C)S(=O)(=O)c1cccs1)O2	4	9[16.7 µM]	-20	-12	1	57*[16.7 µM]
COc1ccc(C)c2sc(NC(=O)CCS(=O)(=O)c3ccccc3)nc12	-3	-2	78*	-12	13	4
CC(C)CCn1c(=O)c2ccccc2n2c(CN3CCOCC3)nnc12	45*	/	-11	/	7	-1
O=C(Nc1ccccc1)NN(C(=O)CCl)c1ccccc1	-10	13	99*	-23	34	39
Cn1nnnc1Sc1ncnc2scc(-c3ccccc3C(F)(F)F)c12	50	7	49	19	5	2
CCC[C@H](CN[C@@H](CNC)[C@H](C)CC)NCCc1cc(C(F)(F)F)cc(C(F)(F)F)c1	24	-2	97*	-161	52*	-19
COC(=O)[C@H](Cc1ccccc1)N(C)S(=O)(=O)c1cccc(S(=O)(=O)N(C)[C@@H](Cc2ccccc2)C(=O)OC)c1	-3	-4	-1	0	1	9
